# Laboratory results published in PubChem BioAssay AID504850 (National Center for Advancing Translational Sciences (NCATS), 2011).
# About 1,200 (52%) of roughly 2,300 compounds were called active. Not shown: some 34% with an inconclusive outcome. Calls follow the shape of the dose curve; as a rule, active = well fitted inhibition curve with a large enough effect; inconclusive = small, poorly fitted or top-dose-only effect, or effect the other way; inactive = no such curve, though single readings can be large or run the other way. The set was probably picked from earlier hits. This is one part of the list.
# Experiment: Confirmation screen for delayed death inhibitors of the malarial parasite plastid, 48 hour incubation; also: nearly all actives have a fitted effect of over 65% in size
# Conditions: P. falciparum-infected erythrocytes, luciferase growth; series mostly up to 28.7 µM; activity change, negative = inhibition: at the top concentration
# Outline: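 Single-generation (48 h, 37 C) exposure of integrated firefly luciferase-reporter P. falciparum in red cells, 0.1% parasitemia at 2% hematocrit, Albumax-supplemented RPMI. Falling luciferase signal marks parasite growth inhibition.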
# % is scaled to controls: 0 for no effect and ±100 for the full control effect; potency is read from the fitted curve at half-maximal effect.
SMILES,"activity change, negative = inhibition",Potency
O=C(COC(=O)c1ccc(O)cc1O)Nc1ccc2ccccc2c1,34.1% (inactive),–
Cc1cc(NC(=O)COC(=O)c2ccccc2S(=O)(=O)N(C)c2ccccc2)no1,–,8.91 µM (active)
CCCCNc1nc2sc3c(c2c(=O)n1-c1cccc(Cl)c1)CCN(C)C3,–,3.55 µM (active)
CCn1c2ccccc2c2cc(/C=N/n3cn[nH]c3=S)ccc21,–,12.6 µM (active)
CC(C)N1CCC(N2CCN(Cc3ccc(-c4ccc(Cl)cc4)o3)CC2CCO)CC1 (centres undefined),–,6.31 µM (active)
Clc1cccc(CN2CCc3c([nH]c4ccccc34)C2)c1,–,12.6 µM (active)
CCCCc1nc2cc(C(=O)N3CCN(c4nc(C)cnc4C)CC3)ccc2o1,–,12.6 µM (active)
CCCCSc1nnc(-c2cc3c(C(F)(F)F)nn(C)c3s2)n1C,–,12.6 µM (active)
NC(=O)COc1ccc(C(=O)/C=C2/C(=O)Nc3ccccc32)cc1,-13.9% (inactive),–
COc1ccc(C(=O)/C=C/c2cccnc2)c(OC)c1,–,7.94 µM (active)
Cc1cccc(N2CCN(C3=NC(=O)C(Cc4ccccc4)S3)CC2)c1 (centres undefined),–,1.78 µM (active)
O=C(CSc1nc2nn(-c3ccccc3)c(=O)c-2c2n1CCCCC2)c1ccc(O)c(O)c1,–,12.6 µM (active)
Cn1nnnc1Sc1ncnc2scc(-c3cccs3)c12,–,12.6 µM (active)
COc1ccccc1Nc1nnc(SCC(=O)Nc2nc(-c3ccc(F)cc3)cs2)s1,–,11.2 µM (active)
CN(Cc1ccc(Cl)c(Cl)c1)C(=O)C1=CC=CN2CCS(=O)(=O)N=C12,–,7.94 µM (active)
CC(C)(C)OC(=O)[C@H](Cc1ccccc1)NC(=O)c1nc[nH]c1C(=O)N1CCN(C(=O)OC(C)(C)C)CC1,–,12.6 µM (active)
CC(C)[C@H](NC(=O)N1CCn2c1nc1ccccc12)C(=O)N[C@H](C(=O)O)c1ccccc1,-7.59% (inactive),–
Cc1cc(C)cc(C(=O)NC(CC(N)=O)c2ccc(NCC3CC3)c([N+](=O)[O-])c2)c1 (centres undefined),-17.3% (inactive),–
CCOC(=O)c1cc(-c2ccccc2)sc1NC(=O)C(C)OC(=O)c1cccnc1Cl (centres undefined),–,11.2 µM (active)
Fc1cccc(CNc2ncnc3ccc(-c4ccc5c(c4)OCO5)cc23)c1,–,10 µM (active)

SMILES,"activity change, negative = inhibition",Potency
O=C(O)c1ccc(/C=N/NC(=O)c2ccc3c(c2)OCCO3)cc1,-8.6% (inactive),–
Cc1ccc(-n2ncc3c(SCc4ccccn4)ncnc32)c(C)c1,–,12.6 µM (active)
O=C1NC(NS(=O)(=O)c2ccc(Cl)cc2)(C(F)(F)F)C(=O)N1Cc1cccnc1 (centres undefined),-27.7% (inactive),–
COc1cc(/C=C2\CC(C(C)(C)C)C/C(=C\c3cc(OC)c(OC)c(OC)c3)C2=O)cc(OC)c1OC (centres undefined),–,5.01 µM (active)
O=C(NC1CCCCC1)c1ccc(CS(=O)Cc2ccccc2Cl)o1 (centres undefined),–,12.6 µM (active)
OCC1(CCOc2ccccc2)CCN(Cc2nc3ccc(F)cc3[nH]2)CC1,–,12.6 µM (active)
CCOC(=O)[C@H]1[C@H]2COc3cc(OC)ccc3[C@@H]2N2C(=O)N(c3ccc(Cl)cc3)C(=O)[C@@]12C,–,12.6 µM (active)
Cc1ccc(S(=O)(=O)N2CCN(C(=O)c3cc(S(=O)(=O)N(C)C)ccc3N3CCCC3)CC2)c(C)c1,–,12.6 µM (active)
Cc1ccc2c(c1)c1c3n2CCN(C(=O)CCl)C3CCC1 (centres undefined),–,12.6 µM (active)
CCc1c(C(=O)NC2CCCc3ccccc32)[nH]c(C)c1C(C)=O (centres undefined),-5.63% (inactive),–
COc1cccc(CN(C(=O)c2ccccc2Br)C2CCS(=O)(=O)C2)c1 (centres undefined),–,15.8 µM (active)
O[C@@H](c1cc(C(F)(F)F)nc2c(C(F)(F)F)cccc12)[C@H]1CCCCN1,–,0.178 µM (active)
O=C(c1cc(COc2cccc(C(F)(F)F)c2)on1)N1CCC(Oc2cccnc2)CC1,–,12.6 µM (active)
CC(C)(C)c1nc(SCC(=O)Nc2nc3c(s2)CCCC3)c2ccccc2n1,–,4.47 µM (active)
NC(=O)C1CCN(CC(=O)Nc2cccc(C(=O)Nc3cccc(C(F)(F)F)c3)c2)CC1,–,2 µM (active)
C=CCN(CC=C)C(=O)C1CCN(S(=O)(=O)c2ccc(N3CCCC3=O)cc2)CC1,–,14.1 µM (active)
Cc1cccc2cc3c(nc12)SC(=NCC1CCCO1)N(Cc1ccco1)C3 (centres undefined),–,1.78 µM (active)
Cc1c(C(=O)N2CCN(c3ccc([N+](=O)[O-])cc3)CC2)sc2ncn(CC(=O)N3CCOCC3)c(=O)c12,–,12.6 µM (active)
Cc1ccc2nc(CNC(=O)C3CCC(=O)N(Cc4ccccc4F)C3)cn2c1 (centres undefined),–,12.6 µM (active)
O=S(=O)(c1cnc[nH]1)N1CCN(C(c2ccc(F)cc2)c2ccc(F)cc2)CC1,–,11.2 µM (active)

SMILES,"activity change, negative = inhibition",Potency
CCOC(=O)C(=Cc1ccc(Br)cc1)C(=O)OCC,–,10 µM (active)
Cc1ccc(Cl)cc1N1CCN(Cc2nc3c(c(=O)[nH]c(=O)n3C)n2CCc2ccccc2)CC1,–,7.08 µM (active)
Cc1c(O)ccc(C(=O)CN2CCN(Cc3ccc4c(c3)OCO4)CC2)c1O,–,14.1 µM (active)
O=C(CCCN1C(=O)/C(=C\c2ccco2)SC1=S)Nc1ccc2ccccc2c1,-5.51% (inactive),–
Cn1c(=O)oc2cc(S(=O)(=O)NCCC(=O)NCc3ccc(F)cc3)ccc21,–,15.8 µM (active)
CC(C)C[C@H](NC(=O)c1[nH]cnc1C(=O)N[C@@H](Cc1ccccc1)C(=O)OC(C)(C)C)C(=O)OC(C)(C)C,–,6.31 µM (active)
COc1ccc(C#Cc2ccc3c(=O)c4ccccc4n(C)c3c2)cc1,–,10 µM (active)
CCCCNC(=O)c1onc(CSc2ccc(Cl)cc2)c1C(=O)O,-7.43% (inactive),–
O=C(Nc1ccccc1)C1=C[C@@H](C2CCCCC2)C[C@@H](OCc2ccc(CO)cc2)O1,–,11.2 µM (active)
CCc1nc(SCC(=O)N2c3ccccc3CC2C)c2c(C)c(C)sc2n1 (centres undefined),–,11.2 µM (active)
COc1cc(/C=C2/CCC/C(=C\c3cc(O)c(OC)c(Cl)c3)C2=O)cc(Cl)c1O,–,11.2 µM (active)
Cc1onc(-c2ccccc2Cl)c1C(=O)N1CCC(Cc2ccccc2)CC1,–,15.8 µM (active)
COc1cc(/C=C/C(=O)c2ccc(O)cc2)ccc1OCC#N,–,12.6 µM (active)
COc1cccc(F)c1C(C[N+](=O)[O-])c1c(N)n(C)c(=O)n(C)c1=O (centres undefined),–,5.01 µM (active)
Cc1occc1C(=O)NC1CCCN(Cc2ccc(CC(C)C)cc2)C1 (centres undefined),–,14.1 µM (active)
Nc1c(C(=O)CSc2nc3ccccc3o2)c(=O)[nH]c(=O)n1C1CC1,–,14.1 µM (active)
CCCC(=O)NC(c1ccccc1)c1c(O)ccc2ccccc12 (centres undefined),–,7.08 µM (active)
Cc1nnsc1C(=O)Nc1ccccc1,14.9% (inactive),–
CC1CCC/C=C/C(=O)c2c(O)cc(O)cc2CC(=O)O1 (centres undefined),–,7.08 µM (active)
